A short description of assay [1]: Nuclear factor erythroid 2-related factor 2/antioxidant responsive element (Nrf2/ARE) small molecule agonists: qHTS cell viability counter screen in human keratinocytes (AID 1919968; active = well fitted curve in the direction sought with a large enough effect in the repeat runs; an effect the other way counts as inactive or inconclusive; also: nearly all actives have a fitted effect of over 55% in size). The essentials:
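Seed 1,500 KeratinoSens cells per well, then incubate 5 h at 37 C/5% CO2. Add compounds in DMSO and incubate 23 h. Add CellTiter-Fluor, wait 1 h and read fluorescence.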

The nature of assay [2]: Nuclear factor erythroid 2-related factor 2/antioxidant responsive element (Nrf2/ARE) small molecule agonists: luciferase reporter gene qHTS assay in human keratinocytes (AID 1919969). Also: nearly all actives have a fitted effect of over 35% in size. A general note: Reporter assays use an easily measured gene product as a stand-in for the process of interest.
Assay [3] can be described thus: G protein-coupled receptor (GPCR) small molecule agonists, calcium flux assay: HEK293 wild type cell line counter screen (AID 1920065). Summed up:
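Counter-screen of the Tox21 10K library for non-specific calcium release: dye-loaded cells received compounds in DMSO and were monitored by kinetic fluorescence (480/540 nm, 3 min). Fifteen concentrations, run in triplicate.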
Background: A change in cytosolic calcium serves as a functional read-out for many receptors and channels.

Assay [4] in a line: p53 small molecule agonists, cell-based qHTS assay with human liver microsomes (AID 1963577).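 Also: p53 response element beta-lactamase reporter cells with liver microsomes plus NADPH.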 The essentials: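 16 h, 37 C exposure of p53RE-bla cells to compounds with human liver microsomes and NADPH (0.5 mg/mL final each); detection via LiveBLAzer mixture, 2 h dark at room temperature.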
Assay [5] in a line: p53 small molecule agonists, cell-based qHTS assay with rat liver microsomes (AID 1963578). Summed up:
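With rat liver microsomes and NADPH present (0.5 mg/mL final each), p53RE-bla cells are treated with compound for 16 h at 37 C. LiveBLAzer detection mixture is then applied for 2 h at room temperature in the dark.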
(qHTS replaces the single test concentration by a dilution series.)

Assay [6] can be described thus: p53 small molecule agonists, cell-based qHTS assay with human liver microsomes: qHTS cell viability counter screen (AID 1963579). Also: nearly all actives have a fitted effect of over 45% in size. Summed up: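 In this multiplexed counter screen, the reporter plates were subsequently treated with CellTiter-Glo so that cell viability, reflected by luminescence, could be recorded for p53RE-bla cells dosed 16 h with compounds under microsomal activation (HLM and NADPH).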

A short description of assay [7]: p53 small molecule agonists, cell-based qHTS assay with rat liver microsomes: qHTS cell viability counter screen (AID 1963580). Also: nearly all actives have a fitted effect of over 45% in size. The essentials: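 p53RE-bla HCT-116 cells (4,000/well) rested 5 h at 37 C, then given Tox21 compounds in DMSO with rat liver microsomes (0.5 mg/mL final) plus NADPH (0.5 mg/mL final) for 16 h at 37 C. Viability read by CellTiter-Glo luminescence after 30 min at room temperature.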

The nature of assay [8]: p53 small molecule agonists, cell-based qHTS assay: qHTS cell viability counter screen (AID 1963581). Also: nearly all actives have a fitted effect of over 45% in size. Also: potency is read from the fitted curve at half-maximal effect. Summed up: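 Cells: HCT-116 with p53 response element-driven beta-lactamase. Treatment: 16 h, 37 C, compounds in DMSO. Read: CellTiter-Glo luminescence after 30 min RT.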
Assay [9] in a line: p53 small molecule agonists, cell-based qHTS assay (AID 1963582; active = well fitted activation curve with a large enough effect in the signal ratio in the repeat runs, not every such curve was filed as active; the % refers to the signal ratio). The essentials: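 Quantitative HTS in p53RE-bla cells: after a 5 h settling period, compounds delivered in DMSO were left on cells for 16 h at 37 C, and reporter induction was measured as fluorescence following 2 h substrate loading.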
Assay [10] addresses 5-hydroxytryptamine receptor 2A (Homo sapiens) (UniProt P28223). Nature of the assay: 5-hydroxytryptamine receptor 2A (HTR2A) small molecule antagonists, cell-based qHTS assay (AID 1963586). Also: nearly all actives have a fitted effect of over 45% in size. The essentials: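 Antagonist-mode intracellular calcium assay: DOI (4 nM) added after 5 min compound pre-incubation at room temperature to dye-loaded HTR2A-CHO cells. Fluorescence followed for 3 min, sampled every second.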

Assay [11] has the same target. Nature of the assay: 5-hydroxytryptamine receptor 2A (HTR2A) small molecule agonists, cell-based qHTS assay (AID 1963587). Also: nearly all actives have a fitted effect of over 30% in size. Summed up:
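HTR2A-CHO cells, plated 18 h at 37 C/5% CO2, dye-loaded 1 h at 37 C; compounds in DMSO added by pin tool (agonist mode). Intracellular calcium flux read as kinetic fluorescence on FDSS over 2 min at 1 s intervals.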

In assay [12] the target is Muscarinic acetylcholine receptor M1 (Homo sapiens) (UniProt P11229). Nature of the assay: Cholinergic receptor muscarinic 1 (CHRM1) small molecule antagonists, cell-based qHTS assay (AID 1963588). Also: nearly all actives have a fitted effect of over 40% in size. The essentials: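 CHRM1-CHO calcium-flux assay, antagonist mode. Cells were seeded 18 h, dye-loaded 1 h at 37 C and given compound for 5 min at RT, then acetylcholine was added at 50nM. FDSS fluorescence was read 3 min; 15 concentrations, three runs.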

Assay [13] has the same target. Nature of the assay: Cholinergic receptor muscarinic 1 (CHRM1) small molecule agonists, cell-based qHTS assay (AID 1963589). Also: nearly all actives have a fitted effect of over 35% in size. The essentials: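 Agonist-mode qHTS in CHO cells stably carrying human muscarinic M1. Intracellular calcium is tracked by fluorescence every second after compound transfer; each compound runs at 15 concentrations in three independent runs.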

The nature of assay [14]: cAMP Responsive Elements (CRE) small molecule agonists, cell-based qHTS assay (AID 1963590). The essentials:
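Agonist mode qHTS in CRE-bla HEK 293T cells: compounds dosed from DMSO for 3 h at 37 C/5% CO2, followed by LiveBLAzer B/G FRET substrate for 2 h at room temperature.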

A short description of assay [15]: cAMP Responsive Elements (CRE) small molecule antagonists, cell-based qHTS assay (AID 1963591; active = well fitted inhibition curve with a large enough effect in the signal ratio in the repeat runs, not every such curve was filed as active; the % refers to the signal ratio). Summed up:
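Antagonist mode: test compounds are co-incubated with the adenylyl cyclase activator NKH477 (0.25 uM final) on CRE-bla HEK293T cells for 3 h at 37 °C, followed by LiveBLAzer substrate loading.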

Assay [16] has as its target Beta-2 adrenergic receptor (Homo sapiens) (UniProt P07550). Description: Adrenergic beta2 receptor (ADRB2) small molecule antagonists, cell-based qHTS assay (AID 1963592). Also: series mostly up to about 92 µM; nearly all actives have a fitted effect of over 50% in size. Summed up:
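Cells (CHO, stable ADRB2 overexpression) incubated 18-20hr at 37C; compounds added from DMSO; agonist mix (1nM isoproterenol, 100uM IBMX, 25uM Ro-20-1724) added; 0.5hr RT; d2-cAMP and anti-cAMP-cryptate added; 1hr RT; 665/615 nm read.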

Assay [17] deals with D(2) dopamine receptor (Homo sapiens) (UniProt P14416). Description: Dopamine D2 receptor (DRD2) small molecule agonists, cell-based qHTS assay (AID 1963594). Also: nearly all actives have a fitted effect of over 35% in size. Summed up:
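HEK293 cells stably expressing DRD2 were cultured 24 h at 37 C, then given Ro20-1724 (0.1 mM final) and compounds for 10 min at room temperature. NKH477 (200nM) was then added for 30 min. cAMP was read by HTRF.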

Assay [18] has the same target. Nature of the assay: Dopamine D2 receptor (DRD2) small molecule antagonists, cell-based qHTS assay (AID 1963595; active = well fitted inhibition curve with a large enough effect in the signal ratio in the repeat runs, with a control signal flat; the % refers to the signal ratio). The essentials:
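Readout: HTRF cAMP, cAMP-d2 competing with cellular cAMP for anti-cAMP cryptate, read after 1 h. Cells: DRD2-HEK293. Conditions: 0.1 mM Ro20-1724, 12 nM quinpirole, 200 nM NKH477, 30 min RT.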

The target of assay [19] is KiSS-1 receptor (Homo sapiens) (UniProt Q969F8). Nature of the assay: Human kisspeptin (KISS1R) small molecule agonists, calcium flux assay in KISS1R-HEK293 cells (AID 1920064; active = well fitted curve in the direction sought with a large enough effect in the repeat runs; an effect the other way counts as inactive or inconclusive). Summed up:
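Cells plated and incubated 18 h; dye added, 1 h at 37 C; compounds in DMSO pinned in; signal read at 480/540 nm every second for 3 min. Each compound tested at 15 concentrations in triplicate.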

The target in assay [20] is Beta-2 adrenergic receptor (Homo sapiens) (UniProt P07550). Description: Adrenergic beta2 receptor (ADRB2) small molecule agonists, cell-based qHTS assay (AID 1963593).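 Also: CHO cells stably overexpressing human ADRB2.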 The essentials: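 CHO cells stably over-expressing ADRB2 were plated overnight at 37C, then dosed with compounds plus a stimulation mix containing 100uM IBMX and 25uM Ro-20-1724 for 0.5hr at room temperature. cAMP was measured by HTRF competition, 1hr.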

“And” between values parts separate entries of the source, which are not always exact repeats. Equal values may be shown once. Results filed as inconclusive are left out. Some compounds were tested as several samples or in several runs, with calls that do not always agree. The source made the active and inactive calls. Unless noted, calls follow the shape of the full dose curve.

This passage reports Potency results from PubChem BioAssay (Tox21).

Chain of 5-hydroxytryptamine receptor 2A (Homo sapiens) (P28223 whole entry, looked up): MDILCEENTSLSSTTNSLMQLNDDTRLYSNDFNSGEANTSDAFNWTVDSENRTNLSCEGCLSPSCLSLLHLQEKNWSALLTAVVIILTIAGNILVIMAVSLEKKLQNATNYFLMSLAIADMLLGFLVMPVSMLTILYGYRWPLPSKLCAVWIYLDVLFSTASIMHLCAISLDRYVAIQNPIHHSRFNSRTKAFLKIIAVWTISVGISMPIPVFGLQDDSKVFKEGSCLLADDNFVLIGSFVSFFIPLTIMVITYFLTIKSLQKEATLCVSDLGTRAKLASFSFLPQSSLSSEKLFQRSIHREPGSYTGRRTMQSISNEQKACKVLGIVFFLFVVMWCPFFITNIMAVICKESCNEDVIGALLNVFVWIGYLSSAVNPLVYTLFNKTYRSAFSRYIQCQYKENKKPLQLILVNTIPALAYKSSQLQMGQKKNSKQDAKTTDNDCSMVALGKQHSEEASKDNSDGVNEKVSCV
Chain of KiSS-1 receptor (Homo sapiens) (Q969F8 whole entry, looked up): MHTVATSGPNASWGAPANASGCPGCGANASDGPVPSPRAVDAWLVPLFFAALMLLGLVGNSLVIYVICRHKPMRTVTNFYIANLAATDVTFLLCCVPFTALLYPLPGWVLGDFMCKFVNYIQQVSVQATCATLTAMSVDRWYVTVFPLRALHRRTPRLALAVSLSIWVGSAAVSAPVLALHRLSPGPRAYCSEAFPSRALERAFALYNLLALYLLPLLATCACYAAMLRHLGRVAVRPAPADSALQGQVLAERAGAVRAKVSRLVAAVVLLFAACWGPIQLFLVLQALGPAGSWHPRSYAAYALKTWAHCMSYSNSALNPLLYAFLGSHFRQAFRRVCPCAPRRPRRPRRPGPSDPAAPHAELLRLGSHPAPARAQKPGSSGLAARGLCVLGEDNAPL
Chain of Beta-2 adrenergic receptor (Homo sapiens) (P07550 whole entry, looked up): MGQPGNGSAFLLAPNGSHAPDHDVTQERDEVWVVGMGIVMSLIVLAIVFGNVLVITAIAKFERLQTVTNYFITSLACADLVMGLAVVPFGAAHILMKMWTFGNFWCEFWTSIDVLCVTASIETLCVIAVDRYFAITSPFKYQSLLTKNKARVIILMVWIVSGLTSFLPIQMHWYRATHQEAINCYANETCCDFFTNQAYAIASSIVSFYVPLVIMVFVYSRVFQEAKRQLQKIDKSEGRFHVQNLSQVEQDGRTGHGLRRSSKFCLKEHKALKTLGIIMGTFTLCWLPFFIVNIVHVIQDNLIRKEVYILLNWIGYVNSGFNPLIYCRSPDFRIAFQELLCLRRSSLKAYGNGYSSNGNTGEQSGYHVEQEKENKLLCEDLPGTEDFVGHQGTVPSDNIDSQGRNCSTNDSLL
Chain of D(2) dopamine receptor (Homo sapiens) (P14416 whole entry, looked up): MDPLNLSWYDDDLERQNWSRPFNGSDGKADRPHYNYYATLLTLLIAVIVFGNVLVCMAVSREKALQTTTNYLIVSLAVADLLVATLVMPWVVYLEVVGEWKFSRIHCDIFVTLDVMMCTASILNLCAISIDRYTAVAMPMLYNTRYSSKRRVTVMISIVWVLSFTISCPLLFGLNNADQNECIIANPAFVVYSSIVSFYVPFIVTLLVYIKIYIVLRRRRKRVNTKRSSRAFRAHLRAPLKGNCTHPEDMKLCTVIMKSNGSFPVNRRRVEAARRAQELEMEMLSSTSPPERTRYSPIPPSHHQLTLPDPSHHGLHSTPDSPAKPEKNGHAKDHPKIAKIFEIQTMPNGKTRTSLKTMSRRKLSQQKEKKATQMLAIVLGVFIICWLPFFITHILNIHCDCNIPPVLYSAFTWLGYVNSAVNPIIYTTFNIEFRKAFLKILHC
Chain of Muscarinic acetylcholine receptor M1 (Homo sapiens) (P11229 whole entry, looked up): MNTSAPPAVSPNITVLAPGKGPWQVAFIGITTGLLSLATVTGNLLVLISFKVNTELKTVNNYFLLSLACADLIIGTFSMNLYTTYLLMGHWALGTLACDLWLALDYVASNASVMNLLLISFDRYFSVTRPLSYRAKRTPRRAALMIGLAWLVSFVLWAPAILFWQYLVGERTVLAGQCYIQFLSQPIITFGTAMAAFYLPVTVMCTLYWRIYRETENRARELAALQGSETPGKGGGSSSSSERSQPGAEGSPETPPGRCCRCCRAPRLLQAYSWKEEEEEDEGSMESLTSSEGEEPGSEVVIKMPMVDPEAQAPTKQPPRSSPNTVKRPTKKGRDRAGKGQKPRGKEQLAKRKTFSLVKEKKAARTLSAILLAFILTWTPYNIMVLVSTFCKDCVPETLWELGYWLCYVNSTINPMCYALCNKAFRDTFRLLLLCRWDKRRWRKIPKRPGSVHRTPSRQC

As to `O=[N+]([O-])c1ccccc1C(F)(F)F`, the Potency result in assay [1], in assay [2], in assay [3], in [4], in assay [5] and in assay [6] was “inactive” in each case. Further, the Potency result in [7], in assay [8], in [9], in assay [10], in assay [11] and in assay [12] was “inactive” each time. The Potency result in assay [13], in assay [14], in assay [15], in [16], in assay [17] and in assay [18] was “inactive” each time.

On to `OC[C@H]1O[C@@H](Oc2ccc(O)cc2)[C@H](O)[C@@H](O)[C@@H]1O`, for which the Potency result in [1], in assay [19], in assay [3], in [4], in assay [5] and in [6] was “inactive” each time. Moreover, the Potency result in assay [7], in assay [8], in assay [9], in assay [10], in assay [11] and in [12] was “inactive” throughout. The Potency result in assay [14], in [15], in assay [16], in assay [20], in [17] and in [18] was “inactive” throughout.

For `CCOC(=O)NNc1nncc2ccccc12`, the Potency entry in assay [1], in assay [2], in [3], in [4], in [6] and in assay [7] was “inactive” in each case. Further, the Potency entry in assay [8], in assay [9], in [10], in assay [11], in assay [12] and in [13] was “inactive” each time. For the same compound, the Potency result in [14], in assay [15], in assay [20], in assay [17] and in assay [18] was “inactive” each time.

As for `NC(N)=O`, the Potency result in [1], in [2], in [19], in assay [3], in [6] and in assay [7] was “inactive” in each case. Further, the Potency result in assay [8], in assay [10], in [11], in [12], in assay [13] and in assay [14] was “inactive” throughout. The Potency entry in [15], in [16], in [20], in [17] and in assay [18] was “inactive” each time.

As to `Clc1cc(Cl)c(Cl)cc1Cl`, the Potency result in assay [1], in assay [19], in assay [3], in assay [4], in [5] and in assay [6] was “inactive” throughout. The Potency entry in assay [7], in assay [9], in [10], in assay [11], in assay [12] and in assay [13] was “inactive” in each case. Also, the Potency result in [14], in [15], in assay [16], in assay [20], in assay [17] and in assay [18] was “inactive” each time. Besides, the Potency result in assay [8] is “inactive and 16.2 µM (active)”.

Consider `COc1ccc(CN(CCN(C)C)c2ccccn2)cc1`, for which the Potency entry in [1], in assay [2], in [19], in assay [3], in [6] and in assay [7] was “inactive” each time. Besides, the Potency result in [8], in assay [14], in [15], in assay [16], in assay [20] and in assay [17] was “inactive” each time. In assay [18], the Potency entry is “inactive”.

Turning to `CC1Cc2ccccc2N1NC(=O)c1ccc(Cl)c(S(N)(=O)=O)c1` (configuration not stated), the Potency result in assay [1], in assay [19], in assay [3], in assay [4], in assay [5] and in [6] was “inactive” each time. For the same compound, the Potency result in [7], in [8], in assay [9], in assay [14], in assay [15] and in [16] was “inactive” each time. Besides, the Potency entry in [20], in [17] and in [18] was “inactive” each time.
